# Data: PubChem BioAssay AID624405 (Broad Institute, 2012)
# In all, about 1,900 compounds went through this assay and about 250 (13%) were called active. Inconclusive results (about 4%) are left out. The list is a sample of the results. Measured potencies and affinities stand elsewhere. A number with no mark means an inactive call.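 Rule for the calls: active = fitted curve reaches 40% rescue activity at or below the top valid dose, in every test run; inconclusive = test runs disagree, some active and some inactive; inactive = every run misses the threshold or moves the wrong way.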
# Assay: suppressors of statin myotoxicity in myotubes, dose response, cell-based, C2C12 myotubes, ATP luminescence, cherry pick (AID 624405);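 note: myotubes are challenged with simvastatin at 10 µM to lower ATP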
# Settings: C2C12 myotubes + simvastatin, 48 h, scaled: DMSO wells 0, geranylgeraniol wells 100; series mostly up to 19.5 µM; rescue activity (ATP increase): at the top concentration
row,SMILES,rescue activity (ATP increase)
1,C[C@H](CO)N1C[C@H](C)[C@H](CN(C)C(=O)Nc2cccc3ccccc23)OCCCC[C@H](C)Oc2ccc(NS(=O)(=O)c3ccc(Cl)cc3)cc2C1=O,16.9%
2,C[C@@H]1CN([C@@H](C)CO)C(=O)c2cc(NC(=O)c3ccncc3)ccc2O[C@@H](C)CCCCO[C@@H]1CN(C)Cc1ccc(C(F)(F)F)cc1,21%
3,CC(=O)c1c(C)[nH]c(C(=O)CSc2nnc(C3CCCCC3)n2N)c1C,18.1%
4,CC1CSc2nc3sc4c(c3c(=O)n21)CCCC4 (stereo not given),20.3%
5,COc1cc2c(N3CCOCC3)cc(O)c(CC(=O)Nc3ccccc3)c2cc1OC,-14.5%
6,O=C(Oc1ccc(C(=S)N2CCOCC2)cc1Br)c1ccccc1F,-12.4%
7,C[C@@H]1CN([C@H](C)CO)S(=O)(=O)c2ccc(/C=C/c3ccccc3)cc2O[C@@H]1CN(C)C(=O)NC1CCCC1,2.94%
8,COc1ccc(S(=O)(=O)Nc2ccc3c(c2)CC(=O)N([C@@H](C)CO)C[C@H](C)[C@@H](CN(C)Cc2ccc(Cl)c(Cl)c2)O3)cc1,27.9%
9,COC(=O)c1cn(Cc2ccc(C(F)(F)F)cc2)cc(F)c1=O,-11.3%
10,Cc1ccc(S(=O)(=O)NNC(=O)c2snnc2C)cc1,-7.58%
11,Cc1ccc(N2N=C(C(=O)O)CCC2=O)cc1Cl,16.1%
12,CC(C(=O)NCC1CCCO1)n1cccc1C(=O)c1ccccc1 (stereo not given),13%
13,C=C(C)C1CC=C(C)/C(=N/NC(=O)c2ccc(NC(=O)CC)cc2)C1 (stereo not given),-9.09%
14,COc1ccc(NC(=O)c2cc(-c3cccs3)on2)cc1,-2.21%
15,C/C(=N/Nc1nc(-c2ccc(Cl)cc2)cs1)c1cccs1,-40.2%
16,c1ccc(Nc2nc(-c3cccs3)cs2)nc1,26%
17,Cc1cc(C(=O)Nc2ccc3c(c2)C(=O)N(C)[C@@H]2CC[C@@H](CC(=O)N[C@H](C)c4ccccc4)O[C@@H]2CO3)no1,26.1%
18,CCOC(=O)N1CCN(C(=O)Cc2ccsc2)CC1,-30.6%
19,CC(C)[C@H](NS(=O)(=O)c1ccccc1)C(=O)OCC(=O)NC(=O)NC1CCCCC1,-10.8%
20,C[C@@H]1CN([C@@H](C)CO)C(=O)c2cccc(NS(=O)(=O)c3cccs3)c2O[C@@H]1CN(C)C(=O)Nc1ccc(C(F)(F)F)cc1,-7.49%
21,C[C@H](CO)N1C[C@H](C)[C@H](CN(C)C(=O)Nc2ccc(F)cc2)OCCCC[C@H](C)Oc2ccc(NC(=O)Cc3ccccc3)cc2C1=O,-7.95%
22,Fc1ccc(CSc2nnc(CN3CCOCC3)n2-c2ccccc2)c(Cl)c1,-26.3%
23,COc1ccc(S(=O)(=O)Nc2ccc3c(c2)CC(=O)N([C@@H](C)CO)C[C@@H](C)[C@H](CN(C)Cc2ccc(Cl)c(Cl)c2)O3)cc1,19.7%
24,COc1ccc(S(=O)(=O)Nc2ccc3c(c2)CC(=O)N([C@@H](C)CO)C[C@H](C)[C@H](CN(C)Cc2ccc(Cl)c(Cl)c2)O3)cc1,14.6%
25,COc1ccc(S(=O)(=O)Nc2ccc3c(c2)C(=O)N([C@H](C)CO)C[C@H](C)[C@H](CN(C)S(=O)(=O)c2ccc(F)cc2)OCCCC[C@@H](C)O3)cc1,19.6%
26,C[C@H]1CN([C@@H](C)CO)C(=O)Cc2cc(NS(=O)(=O)c3ccc(F)cc3)ccc2O[C@H]1CN(C)Cc1ccccc1,29.1%
27,COc1ccc(CN(C)C[C@@H]2Oc3ccc(NS(=O)(=O)c4ccc(F)cc4)cc3CC(=O)N([C@H](C)CO)C[C@H]2C)cc1,35.2% [at 21 µM]
28,C[C@@H]1CN([C@@H](C)CO)C(=O)Cc2cc(NS(=O)(=O)c3ccc(Cl)cc3)ccc2O[C@H]1CN(C)Cc1ccc(-c2ccccc2)cc1,28.9%
29,COc1ccc(S(=O)(=O)Nc2ccc3c(c2)C(=O)N([C@@H](C)CO)C[C@@H](C)[C@@H](CN(C)S(=O)(=O)c2ccc(F)cc2)OCCCC[C@H](C)O3)cc1,28.1%
30,COc1ccc(CN(C)C[C@@H]2Oc3ccc(NS(=O)(=O)c4ccc(Cl)cc4)cc3CC(=O)N([C@H](C)CO)C[C@H]2C)cc1,34.8%
